Laboratory results taken from the supplement of paper PMC11732987, “Enantioselective OTUD7B fragment discovery through chemoproteomics screening and high-throughput optimisation” (Communications Chemistry, 2025).

How the values were obtained:
Assay in all cases: log2 ratio of Biotin-Ahx-Ub-VS probe labelling (fragment/DMSO); higher = less target engagement (more negative = stronger competition), active = hit call of the paper (q ≤ 0.05, log2 ratio ≤ -1)
Details in all cases: compound concentration: 200 uM; treatment time: 3 h
USP42 = target: T1, USP42 (UniProt Q9H9J4)
T1 sequence (whole entry): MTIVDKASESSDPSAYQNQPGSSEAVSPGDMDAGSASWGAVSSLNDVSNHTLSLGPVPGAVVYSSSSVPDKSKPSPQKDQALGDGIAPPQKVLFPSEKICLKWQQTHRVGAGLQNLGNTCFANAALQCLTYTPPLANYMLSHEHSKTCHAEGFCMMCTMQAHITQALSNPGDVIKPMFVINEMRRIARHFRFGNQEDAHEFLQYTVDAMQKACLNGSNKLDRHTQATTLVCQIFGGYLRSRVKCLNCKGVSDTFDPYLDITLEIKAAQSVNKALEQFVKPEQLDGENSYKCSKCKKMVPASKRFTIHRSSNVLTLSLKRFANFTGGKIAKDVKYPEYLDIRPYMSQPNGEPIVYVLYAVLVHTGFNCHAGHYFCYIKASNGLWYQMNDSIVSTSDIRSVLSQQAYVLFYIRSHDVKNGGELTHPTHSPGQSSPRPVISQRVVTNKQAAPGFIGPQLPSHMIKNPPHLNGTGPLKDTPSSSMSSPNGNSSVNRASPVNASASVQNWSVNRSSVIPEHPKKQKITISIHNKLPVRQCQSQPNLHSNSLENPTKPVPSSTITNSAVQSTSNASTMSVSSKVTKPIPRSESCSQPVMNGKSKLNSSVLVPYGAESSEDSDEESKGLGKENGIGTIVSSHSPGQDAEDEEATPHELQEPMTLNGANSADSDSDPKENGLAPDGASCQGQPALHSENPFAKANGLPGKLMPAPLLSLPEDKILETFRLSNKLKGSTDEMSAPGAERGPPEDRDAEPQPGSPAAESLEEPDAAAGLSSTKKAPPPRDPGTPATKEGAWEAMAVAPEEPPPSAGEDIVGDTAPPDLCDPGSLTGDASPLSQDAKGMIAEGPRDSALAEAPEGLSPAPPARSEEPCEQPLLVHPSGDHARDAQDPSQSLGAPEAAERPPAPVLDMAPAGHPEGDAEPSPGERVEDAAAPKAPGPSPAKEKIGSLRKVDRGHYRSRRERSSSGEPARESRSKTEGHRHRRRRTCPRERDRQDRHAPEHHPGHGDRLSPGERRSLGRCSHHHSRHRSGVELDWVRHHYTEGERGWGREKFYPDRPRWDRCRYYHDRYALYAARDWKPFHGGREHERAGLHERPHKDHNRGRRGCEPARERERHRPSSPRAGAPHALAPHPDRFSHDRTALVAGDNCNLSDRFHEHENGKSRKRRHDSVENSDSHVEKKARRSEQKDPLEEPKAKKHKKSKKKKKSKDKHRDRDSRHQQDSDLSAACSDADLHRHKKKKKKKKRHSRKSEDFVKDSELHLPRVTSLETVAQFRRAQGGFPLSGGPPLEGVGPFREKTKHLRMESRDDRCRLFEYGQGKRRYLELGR
Outline: (§1)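 HEK293T lysate (495 µg per sample, in Tris/CHAPS/IGEPAL buffer with protease inhibitors) was treated in triplicate with fragment at 200 µM or with DMSO for 3 h. It was then treated with Biotin-Ahx-Ub-VS (0.5 µM final) for 1 h. Labelled DUBs were NeutrAvidin-enriched, digested with LysC and trypsin, and run by diaPASEF LC-MS/MS. Spectronaut label-free quantities were global-median-normalised. Values are average log2 ratios fragment/DMSO by unpaired t-test, using proteins with ≥2 unique peptides.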

USP46 = USP46 (UniProt P62068)
USP46, sequence (P62068 whole entry): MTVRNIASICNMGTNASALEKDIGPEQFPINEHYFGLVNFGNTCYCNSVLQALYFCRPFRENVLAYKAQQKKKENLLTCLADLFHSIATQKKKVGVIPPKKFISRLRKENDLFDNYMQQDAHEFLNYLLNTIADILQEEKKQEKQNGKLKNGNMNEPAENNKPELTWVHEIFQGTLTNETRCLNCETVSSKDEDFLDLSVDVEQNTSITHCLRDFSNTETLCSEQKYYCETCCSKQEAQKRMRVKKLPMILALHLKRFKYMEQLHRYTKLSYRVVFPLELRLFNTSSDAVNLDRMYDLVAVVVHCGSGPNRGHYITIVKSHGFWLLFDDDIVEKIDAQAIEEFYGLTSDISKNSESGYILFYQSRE
Outline: as §1

USP47 = target: T2, USP47 (UniProt Q96K76)
T2 sequence (whole entry): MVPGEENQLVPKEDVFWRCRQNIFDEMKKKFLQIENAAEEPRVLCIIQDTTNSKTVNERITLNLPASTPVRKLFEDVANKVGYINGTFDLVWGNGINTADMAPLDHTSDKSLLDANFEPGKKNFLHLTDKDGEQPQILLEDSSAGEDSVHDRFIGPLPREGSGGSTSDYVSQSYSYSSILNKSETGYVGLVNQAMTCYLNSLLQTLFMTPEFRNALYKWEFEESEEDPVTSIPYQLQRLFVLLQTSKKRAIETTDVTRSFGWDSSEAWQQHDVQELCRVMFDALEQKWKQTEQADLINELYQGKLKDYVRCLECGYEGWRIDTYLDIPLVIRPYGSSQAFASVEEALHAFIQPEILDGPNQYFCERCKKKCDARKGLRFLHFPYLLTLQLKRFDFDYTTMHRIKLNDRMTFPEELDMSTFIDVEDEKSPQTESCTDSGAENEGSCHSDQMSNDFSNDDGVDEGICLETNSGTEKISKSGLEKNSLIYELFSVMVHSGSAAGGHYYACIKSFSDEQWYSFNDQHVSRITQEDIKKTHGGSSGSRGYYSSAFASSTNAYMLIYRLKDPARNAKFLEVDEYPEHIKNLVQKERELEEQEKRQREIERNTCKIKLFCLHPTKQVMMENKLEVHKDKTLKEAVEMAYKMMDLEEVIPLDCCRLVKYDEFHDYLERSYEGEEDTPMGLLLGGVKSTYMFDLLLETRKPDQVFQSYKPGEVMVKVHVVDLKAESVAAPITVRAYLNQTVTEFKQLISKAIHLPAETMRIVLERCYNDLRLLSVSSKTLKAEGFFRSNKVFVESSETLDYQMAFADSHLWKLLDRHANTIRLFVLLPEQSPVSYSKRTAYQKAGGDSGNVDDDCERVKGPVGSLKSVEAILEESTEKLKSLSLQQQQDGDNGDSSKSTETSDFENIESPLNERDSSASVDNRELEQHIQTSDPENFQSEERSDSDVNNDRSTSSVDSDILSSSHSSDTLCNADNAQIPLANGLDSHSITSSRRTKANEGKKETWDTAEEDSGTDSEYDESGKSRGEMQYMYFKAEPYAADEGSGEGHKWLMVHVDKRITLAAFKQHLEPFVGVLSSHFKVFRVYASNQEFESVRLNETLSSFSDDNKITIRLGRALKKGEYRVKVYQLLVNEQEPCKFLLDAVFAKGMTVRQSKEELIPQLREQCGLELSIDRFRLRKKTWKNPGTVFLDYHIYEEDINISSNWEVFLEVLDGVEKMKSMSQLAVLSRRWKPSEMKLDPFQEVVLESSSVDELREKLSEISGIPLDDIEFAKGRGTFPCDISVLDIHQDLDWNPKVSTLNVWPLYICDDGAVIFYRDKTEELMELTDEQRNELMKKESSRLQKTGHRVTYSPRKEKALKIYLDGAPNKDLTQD
Outline: as §1

USP48 = target: T3, USP48 (UniProt Q86UV5)
T3 sequence (whole entry): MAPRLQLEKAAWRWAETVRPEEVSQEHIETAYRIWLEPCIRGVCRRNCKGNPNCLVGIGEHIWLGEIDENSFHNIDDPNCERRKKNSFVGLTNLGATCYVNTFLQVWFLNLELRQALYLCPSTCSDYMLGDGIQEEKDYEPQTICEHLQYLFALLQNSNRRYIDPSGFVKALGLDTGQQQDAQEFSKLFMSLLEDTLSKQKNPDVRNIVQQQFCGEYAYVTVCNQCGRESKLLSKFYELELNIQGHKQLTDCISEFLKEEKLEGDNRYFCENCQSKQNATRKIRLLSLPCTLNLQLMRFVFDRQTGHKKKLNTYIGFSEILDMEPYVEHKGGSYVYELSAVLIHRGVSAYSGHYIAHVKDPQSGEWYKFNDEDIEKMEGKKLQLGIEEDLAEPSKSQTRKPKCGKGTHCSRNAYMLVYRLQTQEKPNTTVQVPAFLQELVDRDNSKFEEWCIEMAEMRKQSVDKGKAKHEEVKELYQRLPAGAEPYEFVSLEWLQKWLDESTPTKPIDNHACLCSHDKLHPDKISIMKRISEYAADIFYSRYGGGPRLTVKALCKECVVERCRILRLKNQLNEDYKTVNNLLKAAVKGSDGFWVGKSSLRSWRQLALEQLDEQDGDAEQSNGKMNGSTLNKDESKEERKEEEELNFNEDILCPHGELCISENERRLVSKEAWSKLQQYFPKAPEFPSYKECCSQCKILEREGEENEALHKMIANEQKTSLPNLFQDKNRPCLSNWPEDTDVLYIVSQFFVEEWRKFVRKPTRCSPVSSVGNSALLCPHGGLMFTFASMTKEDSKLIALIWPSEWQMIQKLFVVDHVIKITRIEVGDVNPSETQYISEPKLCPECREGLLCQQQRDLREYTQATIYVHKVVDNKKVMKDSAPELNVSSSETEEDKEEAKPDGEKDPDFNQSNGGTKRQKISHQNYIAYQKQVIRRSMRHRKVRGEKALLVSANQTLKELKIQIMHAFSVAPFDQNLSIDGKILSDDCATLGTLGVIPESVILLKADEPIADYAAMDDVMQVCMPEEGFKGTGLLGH
Outline: as §1

USP5 = target: T4, USP5 (UniProt P45974)
T4 sequence (whole entry): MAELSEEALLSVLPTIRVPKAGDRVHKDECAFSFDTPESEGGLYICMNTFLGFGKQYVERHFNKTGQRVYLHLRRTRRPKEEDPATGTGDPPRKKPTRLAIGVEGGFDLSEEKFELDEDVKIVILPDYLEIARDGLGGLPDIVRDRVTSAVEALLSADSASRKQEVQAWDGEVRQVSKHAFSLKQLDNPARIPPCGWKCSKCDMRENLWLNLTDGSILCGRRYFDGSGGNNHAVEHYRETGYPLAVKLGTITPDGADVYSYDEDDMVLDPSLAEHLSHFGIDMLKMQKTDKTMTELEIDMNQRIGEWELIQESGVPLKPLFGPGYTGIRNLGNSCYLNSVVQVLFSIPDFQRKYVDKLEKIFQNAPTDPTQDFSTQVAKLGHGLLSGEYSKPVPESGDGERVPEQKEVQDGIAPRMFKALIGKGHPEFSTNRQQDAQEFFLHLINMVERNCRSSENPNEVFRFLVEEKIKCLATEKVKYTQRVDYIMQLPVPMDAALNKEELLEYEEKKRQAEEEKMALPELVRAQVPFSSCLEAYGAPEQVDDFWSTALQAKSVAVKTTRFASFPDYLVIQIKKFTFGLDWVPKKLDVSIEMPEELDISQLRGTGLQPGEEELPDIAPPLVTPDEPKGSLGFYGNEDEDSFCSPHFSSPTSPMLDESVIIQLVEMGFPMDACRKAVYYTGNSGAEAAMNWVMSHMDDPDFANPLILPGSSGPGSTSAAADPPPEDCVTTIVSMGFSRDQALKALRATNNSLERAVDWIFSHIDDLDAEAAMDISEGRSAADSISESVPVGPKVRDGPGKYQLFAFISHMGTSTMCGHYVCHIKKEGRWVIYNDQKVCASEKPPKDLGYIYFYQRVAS
Outline: as §1

USP54 = USP54 (UniProt Q70EL1)
USP54, sequence (Q70EL1 whole entry): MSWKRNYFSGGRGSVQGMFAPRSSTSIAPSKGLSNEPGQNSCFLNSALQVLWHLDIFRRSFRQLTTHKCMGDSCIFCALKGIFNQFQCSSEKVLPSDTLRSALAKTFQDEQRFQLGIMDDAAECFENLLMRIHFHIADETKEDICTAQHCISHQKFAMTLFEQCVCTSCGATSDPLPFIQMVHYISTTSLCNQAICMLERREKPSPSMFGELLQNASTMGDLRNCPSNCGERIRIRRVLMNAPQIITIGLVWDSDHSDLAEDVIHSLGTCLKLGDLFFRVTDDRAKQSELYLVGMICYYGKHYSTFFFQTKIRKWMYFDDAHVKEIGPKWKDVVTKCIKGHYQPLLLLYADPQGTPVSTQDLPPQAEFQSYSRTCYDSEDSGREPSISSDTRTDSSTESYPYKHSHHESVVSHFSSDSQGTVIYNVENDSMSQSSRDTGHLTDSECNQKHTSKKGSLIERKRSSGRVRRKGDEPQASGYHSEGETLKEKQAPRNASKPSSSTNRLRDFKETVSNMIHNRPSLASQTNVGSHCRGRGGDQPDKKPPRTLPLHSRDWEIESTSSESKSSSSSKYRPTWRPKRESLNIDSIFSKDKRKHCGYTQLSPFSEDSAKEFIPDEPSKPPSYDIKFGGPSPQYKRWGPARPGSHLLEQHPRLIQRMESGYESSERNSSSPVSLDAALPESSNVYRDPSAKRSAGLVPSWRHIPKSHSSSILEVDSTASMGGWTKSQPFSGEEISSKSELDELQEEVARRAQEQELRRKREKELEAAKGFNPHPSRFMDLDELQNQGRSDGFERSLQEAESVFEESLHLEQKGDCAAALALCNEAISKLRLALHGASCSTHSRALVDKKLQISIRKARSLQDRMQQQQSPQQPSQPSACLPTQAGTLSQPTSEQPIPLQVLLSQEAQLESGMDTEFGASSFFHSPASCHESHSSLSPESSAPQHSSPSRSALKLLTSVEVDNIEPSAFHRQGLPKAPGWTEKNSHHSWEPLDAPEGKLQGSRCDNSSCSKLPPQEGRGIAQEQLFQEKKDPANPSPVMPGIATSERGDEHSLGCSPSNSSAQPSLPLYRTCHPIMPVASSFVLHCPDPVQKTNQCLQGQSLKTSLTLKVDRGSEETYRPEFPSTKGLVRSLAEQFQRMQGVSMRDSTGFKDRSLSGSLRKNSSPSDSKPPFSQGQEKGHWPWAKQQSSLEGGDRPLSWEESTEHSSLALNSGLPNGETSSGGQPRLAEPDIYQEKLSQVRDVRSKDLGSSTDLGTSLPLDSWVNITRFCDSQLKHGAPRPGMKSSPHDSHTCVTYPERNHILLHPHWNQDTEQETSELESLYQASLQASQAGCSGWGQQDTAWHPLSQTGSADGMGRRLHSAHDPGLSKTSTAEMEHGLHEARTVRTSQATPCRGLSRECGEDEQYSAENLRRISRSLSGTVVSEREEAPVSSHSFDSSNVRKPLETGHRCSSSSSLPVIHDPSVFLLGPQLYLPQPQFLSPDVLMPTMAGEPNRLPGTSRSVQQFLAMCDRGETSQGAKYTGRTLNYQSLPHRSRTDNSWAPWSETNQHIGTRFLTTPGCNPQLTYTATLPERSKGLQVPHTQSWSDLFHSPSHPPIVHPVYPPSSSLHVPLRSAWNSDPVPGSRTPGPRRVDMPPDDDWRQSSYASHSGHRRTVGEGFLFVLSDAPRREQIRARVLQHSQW
Outline: as §1

USP7 = USP7 (UniProt Q93009)
USP7, sequence (Q93009 whole entry, looked up): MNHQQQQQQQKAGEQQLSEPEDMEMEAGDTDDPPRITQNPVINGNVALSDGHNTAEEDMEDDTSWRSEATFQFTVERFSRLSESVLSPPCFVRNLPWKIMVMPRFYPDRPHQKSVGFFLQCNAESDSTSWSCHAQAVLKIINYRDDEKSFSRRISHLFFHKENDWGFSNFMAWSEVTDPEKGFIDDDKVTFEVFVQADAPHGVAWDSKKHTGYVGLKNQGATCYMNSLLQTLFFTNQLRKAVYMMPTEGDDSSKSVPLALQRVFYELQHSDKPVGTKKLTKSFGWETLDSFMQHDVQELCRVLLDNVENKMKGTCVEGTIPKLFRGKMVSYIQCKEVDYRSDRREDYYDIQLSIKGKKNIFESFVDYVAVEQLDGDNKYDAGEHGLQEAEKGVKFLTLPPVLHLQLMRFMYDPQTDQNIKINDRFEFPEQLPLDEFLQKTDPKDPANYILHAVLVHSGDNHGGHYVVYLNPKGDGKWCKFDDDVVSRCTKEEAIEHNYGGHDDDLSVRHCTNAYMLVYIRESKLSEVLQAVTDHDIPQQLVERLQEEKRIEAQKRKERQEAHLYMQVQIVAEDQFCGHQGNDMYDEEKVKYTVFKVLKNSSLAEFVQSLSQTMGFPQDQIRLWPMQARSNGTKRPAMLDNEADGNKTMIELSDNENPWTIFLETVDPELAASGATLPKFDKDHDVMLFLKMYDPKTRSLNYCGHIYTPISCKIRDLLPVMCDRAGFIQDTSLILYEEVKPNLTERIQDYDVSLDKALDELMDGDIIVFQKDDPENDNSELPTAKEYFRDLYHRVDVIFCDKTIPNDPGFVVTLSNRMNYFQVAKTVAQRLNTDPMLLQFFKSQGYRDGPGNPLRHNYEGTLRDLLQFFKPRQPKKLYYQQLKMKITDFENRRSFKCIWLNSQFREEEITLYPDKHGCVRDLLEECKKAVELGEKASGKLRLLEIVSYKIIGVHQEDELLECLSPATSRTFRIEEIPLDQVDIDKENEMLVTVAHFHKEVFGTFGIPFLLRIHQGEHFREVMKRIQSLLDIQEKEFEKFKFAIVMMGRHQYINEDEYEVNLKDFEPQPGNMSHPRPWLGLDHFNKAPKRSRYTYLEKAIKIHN
Outline: as §1

USP8 = target: T5, USP8 (UniProt P40818)
T5 sequence (whole entry): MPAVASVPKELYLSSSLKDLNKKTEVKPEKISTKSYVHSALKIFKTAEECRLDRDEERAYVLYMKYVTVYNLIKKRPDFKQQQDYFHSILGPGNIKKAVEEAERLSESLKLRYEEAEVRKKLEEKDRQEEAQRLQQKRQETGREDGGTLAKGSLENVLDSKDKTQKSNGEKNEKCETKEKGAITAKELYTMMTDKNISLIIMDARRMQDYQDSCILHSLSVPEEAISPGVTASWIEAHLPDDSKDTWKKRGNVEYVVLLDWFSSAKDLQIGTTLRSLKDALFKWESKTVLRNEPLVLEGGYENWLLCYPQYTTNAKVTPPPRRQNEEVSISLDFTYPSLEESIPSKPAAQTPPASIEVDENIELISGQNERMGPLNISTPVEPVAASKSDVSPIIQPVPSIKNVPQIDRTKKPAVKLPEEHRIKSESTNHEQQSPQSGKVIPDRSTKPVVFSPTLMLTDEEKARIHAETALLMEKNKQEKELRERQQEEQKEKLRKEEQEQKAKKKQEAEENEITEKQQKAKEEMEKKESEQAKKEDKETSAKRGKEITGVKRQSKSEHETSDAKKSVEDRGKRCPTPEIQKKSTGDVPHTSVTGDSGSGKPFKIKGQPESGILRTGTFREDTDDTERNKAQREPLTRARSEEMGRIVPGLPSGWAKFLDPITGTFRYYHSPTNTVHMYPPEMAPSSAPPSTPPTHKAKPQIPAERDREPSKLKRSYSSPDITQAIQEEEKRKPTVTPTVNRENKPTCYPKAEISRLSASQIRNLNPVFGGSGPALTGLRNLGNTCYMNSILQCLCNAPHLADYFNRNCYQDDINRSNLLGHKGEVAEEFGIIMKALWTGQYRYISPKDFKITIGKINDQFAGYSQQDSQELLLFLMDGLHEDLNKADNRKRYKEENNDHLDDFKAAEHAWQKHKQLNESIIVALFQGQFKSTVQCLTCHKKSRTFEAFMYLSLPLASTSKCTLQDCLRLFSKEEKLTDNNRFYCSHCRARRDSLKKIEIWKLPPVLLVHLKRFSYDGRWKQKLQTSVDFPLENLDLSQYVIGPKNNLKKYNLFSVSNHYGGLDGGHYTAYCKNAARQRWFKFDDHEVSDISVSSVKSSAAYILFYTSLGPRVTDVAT
Outline: as §1

Measured: log2 ratio of Biotin-Ahx-Ub-VS probe labelling

Cc1ccc(CC(CO)CNC(=O)CCl)cc1 (stereo not drawn)
inactive: USP42 -0.0167 | USP46 -0.000866 | USP47 -0.102 | USP48 -0.405 | USP5 -0.182 | USP54 0.455 | USP7 -0.381 | USP8 -0.322
